The results in this text go back to PubChem BioAssay.

pEC50: −log10 of the molar value. Results filed as inconclusive are left out. For some assays here: Measured potencies and affinities stand elsewhere. The source made the active and inactive calls.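 The calls were made as follows, unless noted: active = luciferase signal above three times the same-plate solvent-only control wells; inactive = the rest.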

For assay [1], the target named is Mitogen-activated protein kinase 7 (Homo sapiens) (UniProt Q13164). The assay can be described thus: ERK5 transactivation activators in reporter cells, primary screen, cell-based, HTS (AID 1508626).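 Also: luciferase driven by Gal4-ERK5 fusion binding five Gal4 sites before minimal TATA.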 Particulars: HeLa Gal4-ERK5 transactivation, 18 h, at 5 µM, stronger effect = higher value.
Assay [2] deals with NAD(+) hydrolase SARM1 (Homo sapiens) (UniProt Q6SZW1). The assay can be described thus: SARM1 TIR NADase inhibitors, cell lysate, NAD-Glo luminescence (AID 1508614;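 active = compound whose remaining NAD level is above about 45 nM, limit read from the data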;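 also: higher remaining NAD means stronger inhibition of SARM1 NADase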). To be noted: SAM-TIR HEK293T lysate NADase, at 1 µM, stronger effect = higher value.
Assay [3] in a line: mitochondrial permeability transition inhibitors (AID 1580; call rule not given here). To be noted: isolated mitochondria, permeability transition inhibition.
A short description of assay [4]: inhibitors of polyQ aggregate elongation, biochemical, solid-phase synthetic aggregates, QA3 (AID 1585; call rule not given here). To be noted: biotin-polyQ incorporation; EC50: measured here: elongation inhibition potency; inhibition: at 100 µM, stronger effect = higher value.
Assay [5] in a line: enhancers of SMN2 over SMN1 splicing, cell-based, SMN2/SMN1 luciferase reporters (AID 1598; call rule not given here). Particulars: SMN2 vs SMN1 luciferase splicing reporter cells, at 10 µM; SMN1 luciferase ratio: measured here: SMN1 luciferase reporter average; SMN2 luciferase ratio: measured here: SMN2 luciferase reporter average, stronger effect = higher value; SMN2/SMN1 luciferase ratio: stronger effect = higher value.

Assay [6] is described as follows: polyglutamine-triggered caspase-3 activation inhibitors, cell-based (AID 1583). Particulars: polyglutamine-induced caspase-3 activation, cell assay; stronger effect = higher value;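 tested at 10 µM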.
Assay [7] can be described thus: suppressors of polyQ aggregation in yeast, 75Q-TubU reporter (AID 1593). To be noted: Yeast 75Q polyglutamine aggregation reporter.
A short description of assay [8]: rescue of polyQ-huntingtin neuronal dysfunction in worms, whole organism, C. elegans mechanosensory neurons, N-terminal huntingtin (AID 1599). Particulars: touch response, stronger effect = higher value.
A short description of assay [9]: inhibitors of mitochondrial cytochrome c release, biochemical, purified mitochondria (AID 1603).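 Also: mouse liver mitochondria challenged with calcium chloride; signal normalized to the plate average as 100%.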 Particulars: stronger effect = lower value.
The nature of assay [10]: inhibitors of polyQ protein aggregation (AID 1604). Particulars: polyglutamine-induced protein aggregation inhibition assay; stronger effect = higher value; tested at 2.5 µM.
Assay [11] can be described thus: enhancers of glutamate uptake in motor neurons, MN-1 cell line (AID 1612).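 Also: tested at 1 µM final; 0% = mean of DMSO vehicle wells on each plate; positive means more glutamate uptake than control and negative means less.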 To be noted: MN-1 motor neuron cells, stronger effect = higher value.
Assay [12] in a line: reducers of polyQ inclusions in PC12 cells, cell-based, NGF-treated PC12, GFPQ80 (AID 1614).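 Also: lower means fewer inclusions and 0 means no inclusions at all.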 Particulars: PC12 NGF-treated GFP-polyQ80 inclusion reduction.
A short description of assay [13]: suppressors of polyglutamine aggregation in yeast, 75Q-TubH (AID 1616). To be noted: S. cerevisiae 75Q-TubH polyglutamine aggregation suppression; stronger effect = higher value.

Sequence of Mitogen-activated protein kinase 7 (Homo sapiens) (Q13164 whole entry, looked up, the tested form may be a part): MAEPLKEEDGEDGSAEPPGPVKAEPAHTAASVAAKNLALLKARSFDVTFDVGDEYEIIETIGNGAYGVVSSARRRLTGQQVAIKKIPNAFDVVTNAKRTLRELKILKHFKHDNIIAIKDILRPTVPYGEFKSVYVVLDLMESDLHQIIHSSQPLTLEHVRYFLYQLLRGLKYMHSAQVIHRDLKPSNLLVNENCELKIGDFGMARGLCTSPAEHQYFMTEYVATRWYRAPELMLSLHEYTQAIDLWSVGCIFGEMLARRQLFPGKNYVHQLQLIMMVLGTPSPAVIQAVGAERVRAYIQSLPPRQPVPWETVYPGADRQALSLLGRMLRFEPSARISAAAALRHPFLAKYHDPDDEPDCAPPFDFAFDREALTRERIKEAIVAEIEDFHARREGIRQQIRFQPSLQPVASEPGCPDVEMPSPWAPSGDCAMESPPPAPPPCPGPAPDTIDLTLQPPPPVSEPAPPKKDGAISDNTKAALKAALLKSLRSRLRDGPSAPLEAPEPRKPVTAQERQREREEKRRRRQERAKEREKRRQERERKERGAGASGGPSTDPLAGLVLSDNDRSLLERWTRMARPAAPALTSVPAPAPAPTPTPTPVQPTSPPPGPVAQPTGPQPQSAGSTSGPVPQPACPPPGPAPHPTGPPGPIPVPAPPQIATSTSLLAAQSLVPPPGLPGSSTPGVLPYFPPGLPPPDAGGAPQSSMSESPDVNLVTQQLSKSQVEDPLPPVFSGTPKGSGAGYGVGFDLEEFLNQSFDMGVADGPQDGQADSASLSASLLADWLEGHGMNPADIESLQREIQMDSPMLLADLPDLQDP
Sequence of NAD(+) hydrolase SARM1 (Homo sapiens) (Q6SZW1 whole entry, looked up): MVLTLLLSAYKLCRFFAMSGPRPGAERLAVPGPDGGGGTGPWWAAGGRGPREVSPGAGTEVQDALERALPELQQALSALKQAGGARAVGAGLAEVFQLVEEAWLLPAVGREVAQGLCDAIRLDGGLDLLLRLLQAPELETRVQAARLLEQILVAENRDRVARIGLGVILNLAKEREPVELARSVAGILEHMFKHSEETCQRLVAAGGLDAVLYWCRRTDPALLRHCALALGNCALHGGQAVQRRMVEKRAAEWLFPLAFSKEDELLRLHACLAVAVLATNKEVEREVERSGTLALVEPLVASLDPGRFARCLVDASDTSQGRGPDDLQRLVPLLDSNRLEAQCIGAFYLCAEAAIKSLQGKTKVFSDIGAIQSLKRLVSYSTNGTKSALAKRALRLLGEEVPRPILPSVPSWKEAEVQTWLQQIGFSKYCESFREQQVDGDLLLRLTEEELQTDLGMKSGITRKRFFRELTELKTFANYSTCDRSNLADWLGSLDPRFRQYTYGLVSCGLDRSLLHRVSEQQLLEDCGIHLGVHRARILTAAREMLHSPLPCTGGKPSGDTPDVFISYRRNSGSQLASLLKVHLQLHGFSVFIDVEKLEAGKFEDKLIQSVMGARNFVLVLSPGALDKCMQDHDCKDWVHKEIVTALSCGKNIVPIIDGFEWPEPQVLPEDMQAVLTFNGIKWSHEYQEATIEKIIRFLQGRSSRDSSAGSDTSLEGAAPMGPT

Take `CC1(C)CC[C@]2(C(=O)O)CC[C@]3(C)C(=CC[C@@H]4[C@@]5(C)CC[C@H](O)C(C)(C)[C@@H]5[C@H](O)C[C@]43C)[C@@H]2C1`: the luciferase signal in assay [1] was 84 AU (inactive).
With `C[C@]12C=CC(=O)C=C1CC[C@@H]1[C@@H]2[C@@H](O)C[C@@]2(C)[C@H]1CC[C@]2(O)C(=O)COP(=O)(O)O`, in assay [2], the remaining NAD is 10 nM (inactive). Also, the luciferase signal in assay [1] was 96 AU (inactive).
With `CCCCCCCCCCCC[C@@H](C(=O)O)[C@H](C)C(=O)O`, the luciferase signal in [1] is 32 AU (inactive).
Take `C[C@@H]1CC[C@@]2(OC1)O[C@H]1C[C@H]3[C@@H]4CC[C@@H]5C[C@@H](O)CC[C@]5(C)[C@H]4CC[C@]3(C)[C@H]1[C@@H]2C`: in assay [1], the luciferase signal was 20 AU (inactive).
Regarding `C/C1=C\CC(C)(C)/C=C/CC2(C)OC2CC1` (stereo not given), the luciferase signal in assay [1] was 64 AU (inactive).
Take `CC(=O)O[C@H]1CC[C@@]2(C)[C@@H](CC[C@@H]3[C@@H]2CC(=O)[C@]2(C)[C@@H]4[C@H](C[C@@H]32)O[C@]2(CC[C@@H](C)CO2)[C@H]4C)C1`: the luciferase signal in assay [1] was 56 AU (inactive).
On the same count and under the same terms, then `CC(C)=CCC/C(C)=C/CC/C(C)=C/CC/C(C)=C/CO`, with 0 AU (inactive); and `CC1CCC2(OC1)OC1CC3C4CCC5C[C@@H](O)CCC5(C)C4=CCC3(C)C1C2C` (stereo not given in full), with 644 AU (active); and `C=C1C(=O)C23C(O)C1CCC2C12COC3(O)C(O)C1C(C)(C)CCC2O` (stereo not given), with 108 AU (inactive).
The same measure, in the same setting: with `N[C@@H](C=O)[C@@H](O[C@@H]1O[C@H](C(=O)O)[C@@H](O)[C@H](O)[C@H]1O)[C@@H](O)[C@H](O)CO` the figure was 20 AU (inactive); with `C=C1CC[C@@]2(OC1)O[C@H]1C[C@H]3[C@@H]4CC=C5C[C@@H](O)C[C@@H](O)[C@]5(C)[C@H]4CC[C@]3(C)[C@H]1[C@@H]2C`, 84 AU (inactive).
Same read-out and setting: then `CC(C)=CCC[C@@H](C)[C@@H]1CC[C@]2(C)C3=C(CC[C@@]12C)[C@@]1(C)CC[C@H](O)C(C)(C)[C@@H]1CC3`, with 68 AU (inactive).
With `CC1(C)CC2C1CC[C@]1(C)CCC3C(C(=O)O)CC(=O)O[C@@]32C1` (stereo not given in full), in [1], the luciferase signal is 56 AU (inactive).
As for `O=c1c(O)c(-c2ccc(O)c(O)c2)oc2c(O[C@@H]3O[C@H](CO)[C@@H](O)[C@H](O)[C@H]3O)c(O)cc(O)c12`, in assay [1], the luciferase signal is 36 AU (inactive).
Same read-out and setting: with `CC(=O)[C@H]1CC[C@H]2[C@@H]3CCC4=CC(=O)CC[C@]4(C)[C@H]3C(OC(=O)CCC(=O)O)C[C@]12C` (stereo not given in full) the figure was 60 AU (inactive); with `COC(=O)Oc1ccccc1C(=O)O`, 40 AU (inactive); with `CC1=C2[C@@H]([C@H](C)CC[C@H]2/C=C(\C)C(=O)O)[C@H](O)C1`, 24 AU (inactive).
Still for that read-out and setting: with `Nc1ncnc2c1ncn2[C@H]1C[C@H](O)[C@@H](CO)O1` the figure was 136 AU (inactive).
The same measure, in the same setting: then `NC(=O)CCCCC(S)CCS` (stereo not given), with 32 AU (inactive).
As to `C[C@@]12CCc3occc3[C@H]1CC[C@@]13C[C@@H](CC[C@H]12)[C@@](O)(CO)C3`, in assay [1], the luciferase signal is 40 AU (inactive).
Turning to `Oc1ccc2c(c1)OC[C@]1(O)Cc3cc(O)c(O)cc3[C@H]21`, the luciferase signal in assay [1] was 28 AU (inactive).
Same read-out and setting: then `OC[C@@H](O)C(O)[C@@H](O)CO` (stereo not given in full), with 88 AU (inactive).
As to `CC1(C)CCCC2(C)C3C(O)CC2(C)C(O)C31` (stereo not given), the luciferase signal in [1] is 64 AU (inactive).
On to `COc1ccc(/C=C/C(=O)c2ccc(O)cc2O)cc1OC`, for which the luciferase signal in assay [1] is 60 AU (inactive).
For `CC(=O)O[C@H]1CC[C@@]2(C)C(=CC[C@H]3[C@@H]4CC[C@H]([C@H](C)CCCC(C)C)[C@@]4(C)CC[C@@H]32)C1`, the luciferase signal in assay [1] was 56 AU (inactive).
Same read-out and setting: with `CC(=O)Oc1cc(C)c2c(c1C=O)Oc1c(c(C)c(OC(C)=O)c3c1C(OC(C)=O)OC3=O)OC2=O` (stereo not given) the figure was 172 AU (inactive); with `CC(C)CCC[C@@H](C)[C@H]1CC[C@H]2[C@@H]3CC[C@H]4C[C@H](O)CC[C@]4(C)[C@H]3CC[C@]12C`, 140 AU (inactive); with `CC(C)(O)[C@H]1CC[C@]2(C)[C@H]3CC[C@@H]4[C@@]5(C)CCCC(C)(C)[C@@H]5[C@@H](O)C[C@@]4(C)[C@]3(C)CC[C@@H]12`, 84 AU (inactive).
On the same count and under the same terms, with `CO/N=C(/C(=O)NC1C(=O)N2C(C(=O)O)=C(CSc3nc(=O)c(=O)[nH]n3C)CS[C@H]12)c1csc(N)n1` (stereo not given in full) the figure was 52 AU (inactive); with `CNS(=O)(=O)c1ccc(NC(=O)c2ccccc2C(=O)O)cc1`, 28 AU (inactive).
Same read-out and setting: with `CC(C)CCC[C@@H](C)C1CC[C@H]2[C@@H]3CCC4CC(=O)CC[C@]4(C)[C@H]3CC[C@]12C` (stereo not given in full) the figure was 52 AU (inactive); with `O=c1cc(-c2cccc(O)c2)oc2ccc(O)cc12`, 124 AU (inactive); with `CC(C)CCC[C@@H](C)[C@H]1CC[C@H]2[C@@H]3CC(=O)[C@H]4C[C@@H](O)CC[C@]4(C)[C@H]3CC[C@]12C`, 216 AU (active).
`O=C(O)C(O)C(O)(Cc1ccc(O)cc1)C(=O)O` (stereo not given): the luciferase signal in assay [1] was 16 AU (inactive).
The same measure, in the same setting: then `C=C[C@](C)(O)CCC=C(C)C`, with 36 AU (inactive); and `C[C@H]1[C@@H](O)O[C@@H]2O[C@@]3(C)CC[C@H]4[C@H](C)CC[C@@H]1[C@@]24OO3`, with 52 AU (inactive).
Still for that read-out and setting: with `CC[C@H](CC[C@@H](C)[C@H]1CC[C@H]2[C@@H]3CC[C@H]4C[C@@H](O)CC[C@]4(C)[C@H]3CC[C@]12C)C(C)C` the figure was 12 AU (inactive); with `C[C@H](CCC(=O)O)[C@H]1CC[C@H]2[C@@H]3CC[C@@H]4CCCC[C@]4(C)[C@H]3CC[C@]12C`, 36 AU (inactive); with `CC(=O)OC1C[C@@]2(C)C(CC[C@@H]2C(C)=O)C2CCC3=CC(=O)CC[C@]3(C)C12` (stereo not given in full), 108 AU (inactive).
For `CC1=C2[C@H](/C=C(\C)C(=O)O)CC[C@@H](C)[C@H]2CC1`, the luciferase signal in assay [1] was 68 AU (inactive).
The same measure, in the same setting: then `COc1cc2c(cc1OC)C1Cc3ccc(OC)c(OC)c3CN1CC2` (stereo not given), with 52 AU (inactive).
With `CCCCC/C=C/CCC(=O)N[C@H]1[C@H](Oc2c3cc4cc2Oc2ccc(cc2Cl)[C@@H](O[C@@H]2O[C@H](CO)[C@@H](O)[C@H](O)[C@H]2NC(C)=O)[C@@H]2NC(=O)[C@H](NC(=O)[C@@H]4NC(=O)[C@H]4NC(=O)C(Cc5ccc(c(Cl)c5)O3)NC(=O)[C@@H](N)c3ccc(O)c(c3)Oc3cc(O)cc4c3)c3ccc(O)c(c3)-c3c(OC4O[C@H](CO)[C@@H](O)[C@H](O)[C@@H]4O)cc(O)cc3[C@@H](C(=O)O)NC2=O)O[C@H](CO)[C@@H](O)[C@@H]1O` (stereo not given in full), the luciferase signal in assay [1] was 52 AU (inactive).
One may read the EC50 as the midpoint of the concentration-response curve. As for `CC[C@@H](C(=O)C(C)[C@@H](O)[C@H](C)CCc1ccc(C)c(O)c1C(=O)O)C1OC(CC)(C2CC[C@](O)(CC)[C@H](C)O2)C[C@@H]1C` (stereo not given in full), in assay [3], the EC50 is 0.1 µM (active).
As usually defined, the pEC50 is −log10 of the EC50, conventionally taken in molar units. In general, inhibition refers to the share of the control response that was lost under treatment. For the compound `O=c1c(O)cc2c(O)oc3c(=O)c(O)cc4c3c2c1CC=4O`, in assay [4], the pEC50 was 4.36 and the inhibition is 82% (active).
On to `CC[C@@]1(O)C[C@H](OC2CC(N(C)C)C(OC3CC(O)C(OC4CCC(=O)C(C)O4)C(C)O3)C(C)O2)c2c(cc3c(c2O)C(=O)c2c(O)cccc2C3=O)[C@H]1C(=O)OC` (stereo not given in full), for which, in [5], the SMN1 luciferase ratio was 1.26, the SMN2/SMN1 luciferase ratio is 1.34 (active) and the SMN2 luciferase ratio is 1.64.
Regarding `CC(=O)Oc1ccc2c(c1)CCC1C2CCC2(C)C(=O)CCC12` (stereo not given), the inhibition in assay [6] is 10.5%. In addition, in [7], the score was -0.03. Also, in assay [8], the rescue above control was -10.4. In [9], the cytochrome c release ratio came to 0.81. Also, the inhibition of aggregation in assay [10] is 85.9%. In addition, in [11], the glutamate uptake change is -16%. Also, the inclusion score in assay [12] came to 2. Also, the aggregation suppression score in assay [13] amounted to 0.169.
Take `O=c1cc(-c2ccccc2)oc2cc(O)c(O)cc12`: the inhibition in assay [6] is 18.9%. The same compound showed a score in [7] of 1.42. The rescue above control in assay [8] was found to be 7.3. Moreover, in [9], the cytochrome c release ratio amounted to 1.21. The compound also gave an inhibition of aggregation in assay [10] of 41%. In addition, the glutamate uptake change in assay [11] came to 11%. This compound showed an inclusion score in [12] of 2. In assay [13], the aggregation suppression score worked out at 0.852.
